# Source: PubChem
# hcDAF-12 act – activators of H. contortus DAF-12 nuclear receptor; HEK293 hcDAF-12 lit1-tk-luc reporter, luminescence; 0% DMSO, 100% Δ7-dafachronic acid; activation, % at 6.8 µM; 370,000 tested, 1.4% active; AID 652067;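 active means activation above the mean of all tested compounds plus 3 SD, cut at about 5.5% in these data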;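 further: 100% = response to 3 µM Δ7-dafachronic acid high control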
# DAX1 inh-1 – NR0B1 (DAX1) inhibition; HEK293 Gal4-DAX1 luciferase reporter, luminescence; inhibition, % at 6.75 µM; 340,000 tested, 0.99% active; AID 504766;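 active means inhibition above the mean over all tested compounds plus 3 SD, cut at about 4.2% in these data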;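 further: 0% = DAX1-transfected cells with DMSO and 100% = empty-vector control cells with DMSO; inhibition shows as a rise in luminescence from relieved DAX1 repression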
# SMARCA2 activ – SMARCA2 function activation, primary screen | MG213 cells, MMTV-luciferase reporter, dexamethasone, overnight | activation, % at 9.1 µM | 370,000 tested, 1% active | AID 652017; in the data active means activation above about 7.8%;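 further: 0% = vehicle wells and 100% = reference activator wells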
# hgDAF12 agonist – agonists of H. glycines DAF-12 nuclear receptor | HEK293 GAL4-hgDAF12 UAS-luciferase reporter, agonist luminescence; normalized to butyrate control | activation, % at 6.8 µM | 370,000 tested, 1.8% active | AID 687014;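 active means activation above a cutoff set at the mean of all screened compounds plus 3 SD, cut at about 10% in these data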;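 further: 0% = DMSO wells and 100% = sodium butyrate wells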
# DAX1 inh-2 – inhibitors of DAX1 repression of SF-1 activated StAR promoter | inhibition, % at 6.8 µM | HEK293T StAR-luciferase reporter, SF-1/DAX-1 repression relief | AID 652010 | 370,000 tested, 1.1% active;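 active means inhibition above the mean over all tested compounds plus 3 SD, cut at about 3.6% in these data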;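 further: 0% = DAX-1 cells with DMSO and 100% = cells lacking DAX-1 with DMSO; higher inhibition means more luminescence from relief of DAX-1 repression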
# ssDAF-12 act – S. stercoralis DAF-12 activation, primary screen | activation, % at 6.8 µM | HEK293 ssDAF-12/GRIP1 lit1-tk-luc reporter, luminescence; % of 3 µM dafachronic acid response | 370,000 tested, 1% active;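 active means activation above the mean over all tested compounds plus 3 SD, cut at about 0.9% in these data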;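 further: 0% = DMSO-only wells and 100% = 3 µM delta7-dafachronic acid wells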
# DAX1 inh confirm – NR0B1 (human) inhibition, confirmation; shares compounds with DAX1 inh-2; HEK293T StAR-promoter luciferase reporter, SF-1/DAX-1 repression; inhibition, % at 6.8 µM; 2,400 tested, 87% active;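 active means inhibition above the average of every tested compound plus 3 SD, cut at about 3.8% in these data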;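 further: 0% = DAX-1 cells with DMSO and 100% = no DAX-1 control cells with DMSO; active compounds raise luminescence by relieving repression of the StAR reporter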
# Target sequence (P51843 whole entry, looked up): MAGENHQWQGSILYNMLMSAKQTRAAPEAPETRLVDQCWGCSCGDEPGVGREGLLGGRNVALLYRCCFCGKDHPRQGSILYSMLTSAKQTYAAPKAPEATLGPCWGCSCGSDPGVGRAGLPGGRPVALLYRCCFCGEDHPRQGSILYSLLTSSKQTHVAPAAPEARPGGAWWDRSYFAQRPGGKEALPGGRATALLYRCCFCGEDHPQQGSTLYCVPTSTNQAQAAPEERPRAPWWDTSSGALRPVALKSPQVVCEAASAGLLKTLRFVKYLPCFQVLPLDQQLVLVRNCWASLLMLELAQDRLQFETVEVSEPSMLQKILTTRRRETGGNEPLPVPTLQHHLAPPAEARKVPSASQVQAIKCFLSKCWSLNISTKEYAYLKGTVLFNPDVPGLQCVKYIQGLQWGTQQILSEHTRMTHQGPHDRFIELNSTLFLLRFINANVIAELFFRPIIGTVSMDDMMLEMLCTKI
# SF1 AF2mut Luc – counter-screen for DAX1 inhibitors: nonselective inhibitors with SF-1 AF2 mutant | shares compounds with DAX1 inh-2 | HEK293 StAR-luciferase, luminescence | inhibition, % at 6.8 µM | 2,400 tested, 78% active | AID 652136;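 active means inhibition above the mean of all tested compounds plus 3 SD, cut at about 3% in these data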;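 further: 0% = DAX-1 transfected cells with DMSO and 100% = cells without DAX-1 with DMSO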
# SMARCA2 act conf – confirmation of SMARCA2 (BRM) function activators | MG213 cells, MMTV-luciferase with dexamethasone, luminescence, overnight; MG213 cells expressing E1A, Rb sequestered; DMSO wells 0%, reference activator 100% | shares compounds with SMARCA2 activ | activation, % at 9.1 µM | 3,500 tested, 30% active;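 active means activation above its plate's cutoff, the mean activation of tested wells plus 3 SD, cut at about 7.9% in these data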
# VP16 Luc act – counter-screen for SMARCA2 activators: GAL4-VP16 luciferase reporter activation. shares compounds with SMARCA2 activ. HEK293 GAL4-VP16 pG5luc reporter, luciferase luminescence; scaled: DMSO wells 0%, SAHA wells 100%. activation, % at 9.1 µM. 3,500 tested, 41% active. AID 686939;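 active means activation above the solvent-only control well mean plus 3 SD, averaged across control plates, cut at about 5.2% in these data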
# LXR ag – counter-screen for hcDAF-12 agonists: agonists of human LXR-beta | HEK293 Gal4-LXR tk-luc reporter, luminescence, 24 h; normalized: DMSO 0%, positive control 100% | 3,400 tested, under 10 active | activation, % at 6.8 µM | shares compounds with hcDAF-12 act;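 active means mean percent activation of the reporter above a cutoff set as the average over tested compounds plus their standard deviation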
# hcDAF12 ag – confirmation of H. contortus DAF-12 agonists; shares compounds with hcDAF-12 act; 3,400 tested, 61% active; AID 743032; HEK293 hcDAF-12 lit1-tk-luc reporter, luminescence; % of Δ7-dafachronic acid response; activation, % at 6.8 µM;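 active means mean activation across triplicate tests above the threshold derived from the earlier primary screen, cut at about 5.5% in these data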;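 further: 0% = DMSO only wells and 100% = 3 µM Δ7-dafachronic acid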
# hgDAF12 conf – hgDAF-12 agonism, confirmation assay | shares compounds with hgDAF12 agonist | HEK293 GAL4-hgDAF12 luciferase reporter, agonist mode; percent of butyrate response | activation, % at 6.8 µM | 3,300 tested, 80% active;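 active means mean activation over triplicate wells above the hit cutoff derived from the earlier primary screen, cut at about 11% in these data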;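 further: 0% = DMSO low control and 100% = 2 mM sodium butyrate high control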
# LXR ag 2 – activates human LXR-beta, counter-screen for DAF-12 agonists; activation, % at 6.8 µM; HEK293 Gal4-LXR luciferase reporter, 24 h; 3,300 tested, under 10 active; shares compounds with hgDAF12 agonist;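 active means mean activation of the triplicate above a set limit carried over from the primary screen, none filed active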
# An asterisk follows results filed as active; · = no result given. Hits are enriched below; roughly 4.8% of the tested compounds scored in any of these assays.
SMILES,hcDAF-12 act,DAX1 inh-1,SMARCA2 activ,hgDAF12 agonist,DAX1 inh-2,ssDAF-12 act,DAX1 inh confirm,SF1 AF2mut Luc,SMARCA2 act conf,VP16 Luc act,LXR ag,hcDAF12 ag,hgDAF12 conf,LXR ag 2
Cc1cc(C(=O)CSc2nncs2)c(C)n1Cc1ccco1,5,-2,5,16*,4.8*,0,9.8*,5.3*,·,·,·,·,13*,1
CC1(C)CC(=O)N(CC(=O)N2CCN(c3ccc(F)cc3)CC2)c2ccccc2S1(=O)=O,-1,·,-2,-2,0,-2,·,·,·,·,·,·,·,·
N#C/C(=N\Nc1ccc(Cl)cc1)C(=N)N1CCCCC1,7.8*,2,2,15*,5.9*,1.0*,15*,11*,·,·,2,6.6*,19*,1
COc1ccc2cc3cc(C(=O)NC4CC4)sc3nc2c1,18*,-2,3,24*,15*,0,14*,4.2*,·,·,2,8.7*,16*,1
C/C(=N\NC(=O)c1cccs1)c1ccncc1,3,4,9.5*,15*,1,1,·,·,4,1,·,·,1,0
CCOc1ccc2oc(=O)cc(C)c2c1,0,1,1,1,0,-1,·,·,·,·,·,·,·,·
CCC(=O)Nc1ccc(OCc2nc3ccccc3s2)cc1,11*,2,3,20*,9.4*,2.5*,15*,7.7*,·,·,1,11*,16*,1
CC1(c2ccc(OC(F)F)cc2)NC(=O)N(CC(=O)Nc2ccccc2)C1=O (configuration not stated),1,0,-2,2,1,0,·,·,·,·,·,·,·,·
COc1ccc(CNC(=O)O[C@H]2CC[C@@]34CCCN3C(=O)CCC[C@H]4C2)cc1OC,-2,·,·,-1,·,0,·,·,·,·,·,·,·,·
CCOc1ccc(CCNC(=O)c2ccc3[nH]ccc3c2)cc1OCC,-5,·,·,-6,·,-2,·,·,·,·,·,·,·,·
CN1CCN(c2ccc(-c3cccc(NC(=O)COc4ccc(Cl)cc4)c3)nn2)CC1,3,1,3,14*,7.9*,1,4.5*,2,·,·,·,·,10,1
O=C(Nc1ncccc1O)c1ccc2c(c1)OCCO2,7.2*,8.1*,1,60*,33*,1.3*,42*,22*,·,·,2,4,57*,1
